# From publication PMC7862700, “An all-to-all approach to the identification of sequence-specific readers for epigenetic DNA modifications on cytosine”
# Experiments:
# Assay in all cases: DAPPL (digital affinity profiling via proximity ligation, sequencing); 10 mM Tris-HCl pH 7.5, 50 mM NaCl, 1 mM DTT, 4% glycerol, room temperature, 30 min; GST-TFs on glutathione beads, 16-mer random dsDNA library, 0.1% formaldehyde crosslink after washing; high values mean tight binding
# [1] = molecular target: T1, FLI1 (Homo sapiens, UniProt Q01543 1-452); settings: protein: recombinant; tags: N-terminal GST; dsDNA, one strand shown
# T1 sequence: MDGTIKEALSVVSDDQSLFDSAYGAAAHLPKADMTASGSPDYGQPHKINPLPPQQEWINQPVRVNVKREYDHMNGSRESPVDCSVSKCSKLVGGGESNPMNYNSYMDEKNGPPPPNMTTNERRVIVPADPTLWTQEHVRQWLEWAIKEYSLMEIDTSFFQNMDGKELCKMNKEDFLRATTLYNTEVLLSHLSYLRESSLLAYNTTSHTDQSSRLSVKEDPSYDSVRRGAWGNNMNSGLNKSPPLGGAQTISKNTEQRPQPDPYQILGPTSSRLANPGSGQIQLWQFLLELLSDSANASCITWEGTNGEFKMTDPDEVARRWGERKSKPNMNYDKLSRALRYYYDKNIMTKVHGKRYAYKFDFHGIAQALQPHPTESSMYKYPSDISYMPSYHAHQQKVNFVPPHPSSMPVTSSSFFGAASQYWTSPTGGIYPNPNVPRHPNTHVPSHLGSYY
# Procedure, shortened: (§1)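 Sequencing on an Illumina NextSeq500 followed washing, crosslinking with 0.1% formaldehyde, proximity ligation (BsaI/T4 ligase, 1 h, 37 °C) and PCR amplification of pools that had been incubated for 30 min at room temperature with 200 nmole of a random double-stranded 16-mer DNA library in Tris/NaCl/DTT/glycerol buffer. Each pool held DNA-barcoded human transcription factors, expressed in yeast as GST fusions and captured on glutathione beads, plus a tag-only sample. Binding signal is a hexamer's read frequency for a factor divided by its frequency in the tag-only sample.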
# [2] = molecular target: T2, ELK1 (Homo sapiens, UniProt P19419 1-428); settings: protein: recombinant; tags: N-terminal GST; dsDNA, one strand shown
# T2 sequence: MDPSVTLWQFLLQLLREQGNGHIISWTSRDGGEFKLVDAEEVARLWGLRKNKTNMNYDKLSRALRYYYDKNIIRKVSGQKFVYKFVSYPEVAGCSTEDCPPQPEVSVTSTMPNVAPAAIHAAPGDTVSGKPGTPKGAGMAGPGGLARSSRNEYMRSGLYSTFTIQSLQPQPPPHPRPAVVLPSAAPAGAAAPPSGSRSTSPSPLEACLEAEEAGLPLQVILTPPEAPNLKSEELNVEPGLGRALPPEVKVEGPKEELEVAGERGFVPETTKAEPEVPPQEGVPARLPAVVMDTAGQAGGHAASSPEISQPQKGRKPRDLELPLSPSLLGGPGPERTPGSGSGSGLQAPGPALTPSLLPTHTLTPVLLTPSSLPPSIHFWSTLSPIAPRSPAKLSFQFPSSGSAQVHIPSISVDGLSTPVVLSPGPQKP
# Procedure, shortened: as §1
# [3] = molecular target: T3, GABPA (Homo sapiens, UniProt Q06546 1-454); settings: protein: recombinant; tags: N-terminal GST; dsDNA, one strand shown
# T3 sequence: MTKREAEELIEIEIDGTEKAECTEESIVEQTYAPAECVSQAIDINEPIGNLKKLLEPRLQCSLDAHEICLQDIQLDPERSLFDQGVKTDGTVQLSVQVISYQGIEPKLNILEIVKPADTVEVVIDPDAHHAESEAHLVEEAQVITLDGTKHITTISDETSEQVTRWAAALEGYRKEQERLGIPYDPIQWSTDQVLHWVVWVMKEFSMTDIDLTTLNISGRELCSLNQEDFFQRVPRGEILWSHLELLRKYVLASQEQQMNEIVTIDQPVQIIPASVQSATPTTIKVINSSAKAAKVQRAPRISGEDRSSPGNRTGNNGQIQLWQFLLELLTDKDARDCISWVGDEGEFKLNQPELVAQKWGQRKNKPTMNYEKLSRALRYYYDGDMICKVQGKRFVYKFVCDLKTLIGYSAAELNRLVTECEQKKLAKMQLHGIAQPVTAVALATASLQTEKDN
# Procedure, shortened: as §1
# [4] = molecular target: T4, ERG (Homo sapiens, UniProt P11308 1-479); settings: protein: recombinant; tags: N-terminal GST; dsDNA, one strand shown
# T4 sequence: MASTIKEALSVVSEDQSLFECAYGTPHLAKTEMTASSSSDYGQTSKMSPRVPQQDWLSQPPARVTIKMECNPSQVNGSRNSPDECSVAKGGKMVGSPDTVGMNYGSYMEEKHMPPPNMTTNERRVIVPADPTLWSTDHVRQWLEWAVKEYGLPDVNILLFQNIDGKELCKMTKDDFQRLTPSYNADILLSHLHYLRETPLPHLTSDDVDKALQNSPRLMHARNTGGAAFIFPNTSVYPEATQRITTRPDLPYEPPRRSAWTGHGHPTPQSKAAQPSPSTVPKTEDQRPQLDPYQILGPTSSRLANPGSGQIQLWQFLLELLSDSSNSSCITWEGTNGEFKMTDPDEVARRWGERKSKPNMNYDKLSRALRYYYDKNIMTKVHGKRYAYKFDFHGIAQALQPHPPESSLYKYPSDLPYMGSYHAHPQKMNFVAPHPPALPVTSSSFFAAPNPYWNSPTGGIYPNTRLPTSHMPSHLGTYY
# Procedure, shortened: as §1
# [5] = molecular target: ELF1 (Homo sapiens, UniProt P32519 1-619); settings: protein: recombinant; tags: N-terminal GST; dsDNA, one strand shown
# Sequence of ELF1 (P32519 whole entry): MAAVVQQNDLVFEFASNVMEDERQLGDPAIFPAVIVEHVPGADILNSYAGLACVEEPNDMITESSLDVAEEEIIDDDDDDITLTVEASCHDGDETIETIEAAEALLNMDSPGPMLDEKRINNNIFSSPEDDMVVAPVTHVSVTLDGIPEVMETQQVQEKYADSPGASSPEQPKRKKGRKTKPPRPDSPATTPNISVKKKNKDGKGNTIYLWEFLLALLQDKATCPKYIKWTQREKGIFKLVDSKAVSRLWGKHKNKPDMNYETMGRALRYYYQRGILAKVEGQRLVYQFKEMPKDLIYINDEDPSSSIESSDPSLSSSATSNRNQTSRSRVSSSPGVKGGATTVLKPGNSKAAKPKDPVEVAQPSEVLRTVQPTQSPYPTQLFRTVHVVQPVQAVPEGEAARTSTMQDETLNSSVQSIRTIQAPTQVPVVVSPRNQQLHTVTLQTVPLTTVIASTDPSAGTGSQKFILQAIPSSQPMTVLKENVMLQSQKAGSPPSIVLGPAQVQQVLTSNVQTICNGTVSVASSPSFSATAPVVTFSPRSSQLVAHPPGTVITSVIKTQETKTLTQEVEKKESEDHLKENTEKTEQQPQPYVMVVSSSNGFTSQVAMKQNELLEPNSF
# Procedure, shortened: as §1
# [6] = molecular target: T5, EHF (Homo sapiens, UniProt Q9NZC4 1-300); settings: protein: recombinant; tags: N-terminal GST; dsDNA, one strand shown
# T5 sequence: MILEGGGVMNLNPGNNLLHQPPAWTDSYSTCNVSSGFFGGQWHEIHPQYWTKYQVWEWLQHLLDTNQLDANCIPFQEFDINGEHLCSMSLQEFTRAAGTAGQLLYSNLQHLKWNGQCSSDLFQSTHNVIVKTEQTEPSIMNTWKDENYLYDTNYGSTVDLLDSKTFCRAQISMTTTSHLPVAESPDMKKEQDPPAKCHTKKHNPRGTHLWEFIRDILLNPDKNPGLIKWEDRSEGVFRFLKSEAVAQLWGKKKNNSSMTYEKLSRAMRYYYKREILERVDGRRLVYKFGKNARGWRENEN
# Procedure, shortened: as §1
# [7] = molecular target: SPI1 (Homo sapiens, UniProt P17947 1-270); settings: protein: recombinant; tags: N-terminal GST; dsDNA, one strand shown
# Procedure, shortened: as §1
# [8] = molecular target: SPIB (Homo sapiens, UniProt Q01892 1-262); settings: protein: recombinant; tags: N-terminal GST; dsDNA, one strand shown
# Sequence of SPIB (Q01892 whole entry): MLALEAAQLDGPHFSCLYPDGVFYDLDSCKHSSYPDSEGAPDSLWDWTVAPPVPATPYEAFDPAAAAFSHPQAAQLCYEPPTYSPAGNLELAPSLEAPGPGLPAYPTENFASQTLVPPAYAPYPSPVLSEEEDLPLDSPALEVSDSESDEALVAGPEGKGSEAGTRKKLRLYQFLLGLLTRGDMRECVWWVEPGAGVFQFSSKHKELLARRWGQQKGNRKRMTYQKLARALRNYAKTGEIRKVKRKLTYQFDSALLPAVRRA
# Procedure, shortened: as §1
# [9] = molecular target: T6, ELK3 (Homo sapiens, UniProt P41970 1-407); settings: protein: recombinant; tags: N-terminal GST; dsDNA, one strand shown
# T6 sequence: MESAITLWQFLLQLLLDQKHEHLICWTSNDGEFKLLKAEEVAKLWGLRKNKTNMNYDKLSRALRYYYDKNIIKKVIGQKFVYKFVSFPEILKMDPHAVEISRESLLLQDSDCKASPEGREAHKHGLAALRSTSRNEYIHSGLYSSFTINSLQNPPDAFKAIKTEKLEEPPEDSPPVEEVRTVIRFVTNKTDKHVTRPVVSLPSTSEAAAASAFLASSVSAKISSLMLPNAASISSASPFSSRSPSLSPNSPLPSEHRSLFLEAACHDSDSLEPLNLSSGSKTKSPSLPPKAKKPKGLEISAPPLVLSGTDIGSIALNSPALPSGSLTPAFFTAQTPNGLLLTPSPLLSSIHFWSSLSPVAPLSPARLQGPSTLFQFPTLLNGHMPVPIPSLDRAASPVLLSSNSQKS
# Procedure, shortened: as §1
# [10] = molecular target: T7, FEV (Homo sapiens, UniProt Q99581 1-238); settings: protein: recombinant; tags: N-terminal GST; dsDNA, one strand shown
# T7 sequence: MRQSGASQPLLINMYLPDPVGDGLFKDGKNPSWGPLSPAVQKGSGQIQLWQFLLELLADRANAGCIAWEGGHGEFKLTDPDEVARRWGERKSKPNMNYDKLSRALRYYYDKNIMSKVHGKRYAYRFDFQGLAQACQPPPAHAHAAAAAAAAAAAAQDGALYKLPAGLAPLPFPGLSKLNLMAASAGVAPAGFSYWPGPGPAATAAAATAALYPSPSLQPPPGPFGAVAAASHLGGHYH
# Procedure, shortened: as §1
# [11] = molecular target: ETV5 (Homo sapiens, UniProt P41161 1-510); settings: protein: recombinant; tags: N-terminal GST; dsDNA, one strand shown
# Sequence of ETV5 (P41161 whole entry): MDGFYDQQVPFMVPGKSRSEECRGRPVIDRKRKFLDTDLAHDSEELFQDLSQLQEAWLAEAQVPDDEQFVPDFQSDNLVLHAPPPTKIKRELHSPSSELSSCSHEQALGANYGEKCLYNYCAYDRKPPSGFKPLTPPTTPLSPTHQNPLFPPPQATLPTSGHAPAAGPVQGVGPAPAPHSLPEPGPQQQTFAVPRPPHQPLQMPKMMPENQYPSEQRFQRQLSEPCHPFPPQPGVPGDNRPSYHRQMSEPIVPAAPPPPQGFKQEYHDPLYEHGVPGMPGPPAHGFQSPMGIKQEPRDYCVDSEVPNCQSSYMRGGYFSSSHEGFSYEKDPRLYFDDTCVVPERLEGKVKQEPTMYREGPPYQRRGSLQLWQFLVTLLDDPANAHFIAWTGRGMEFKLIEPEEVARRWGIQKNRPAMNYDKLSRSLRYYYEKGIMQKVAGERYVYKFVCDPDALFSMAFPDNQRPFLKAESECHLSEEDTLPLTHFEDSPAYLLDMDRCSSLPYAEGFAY
# Procedure, shortened: as §1
# [12] = molecular target: HSF1 (Homo sapiens, UniProt Q00613 1-529); settings: protein: recombinant; tags: N-terminal GST; chain copies: 3; dsDNA, one strand shown
# Sequence of HSF1 (Q00613 whole entry): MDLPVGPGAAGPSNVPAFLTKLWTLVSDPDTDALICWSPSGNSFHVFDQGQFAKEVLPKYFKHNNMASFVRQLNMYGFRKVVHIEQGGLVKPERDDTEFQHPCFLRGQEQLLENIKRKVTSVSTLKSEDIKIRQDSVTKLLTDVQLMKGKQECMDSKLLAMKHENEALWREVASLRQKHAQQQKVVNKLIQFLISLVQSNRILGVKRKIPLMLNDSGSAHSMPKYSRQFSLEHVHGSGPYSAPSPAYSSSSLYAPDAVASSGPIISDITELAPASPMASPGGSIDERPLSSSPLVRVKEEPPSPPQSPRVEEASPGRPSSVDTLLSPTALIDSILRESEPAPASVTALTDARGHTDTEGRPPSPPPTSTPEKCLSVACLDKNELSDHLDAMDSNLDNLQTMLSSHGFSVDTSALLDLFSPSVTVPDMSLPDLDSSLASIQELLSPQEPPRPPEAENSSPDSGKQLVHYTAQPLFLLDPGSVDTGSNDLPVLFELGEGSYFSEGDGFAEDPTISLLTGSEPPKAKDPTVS
# Procedure, shortened: as §1
# [13] = molecular target: T8, SPIC (Homo sapiens, UniProt Q8N5J4 1-248); settings: protein: recombinant; tags: N-terminal GST; dsDNA, one strand shown
# T8 sequence: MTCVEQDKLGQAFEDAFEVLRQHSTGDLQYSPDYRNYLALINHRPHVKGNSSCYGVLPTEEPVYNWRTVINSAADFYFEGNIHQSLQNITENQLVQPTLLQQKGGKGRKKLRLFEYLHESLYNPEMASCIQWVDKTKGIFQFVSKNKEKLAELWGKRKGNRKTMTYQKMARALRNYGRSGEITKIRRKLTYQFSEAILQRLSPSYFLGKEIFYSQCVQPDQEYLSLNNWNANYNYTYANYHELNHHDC
# Procedure, shortened: as §1
# [14] = molecular target: ELF4 (Homo sapiens, UniProt Q99607 1-663); settings: protein: recombinant; tags: N-terminal GST; dsDNA, one strand shown
# Sequence of ELF4 (Q99607 whole entry): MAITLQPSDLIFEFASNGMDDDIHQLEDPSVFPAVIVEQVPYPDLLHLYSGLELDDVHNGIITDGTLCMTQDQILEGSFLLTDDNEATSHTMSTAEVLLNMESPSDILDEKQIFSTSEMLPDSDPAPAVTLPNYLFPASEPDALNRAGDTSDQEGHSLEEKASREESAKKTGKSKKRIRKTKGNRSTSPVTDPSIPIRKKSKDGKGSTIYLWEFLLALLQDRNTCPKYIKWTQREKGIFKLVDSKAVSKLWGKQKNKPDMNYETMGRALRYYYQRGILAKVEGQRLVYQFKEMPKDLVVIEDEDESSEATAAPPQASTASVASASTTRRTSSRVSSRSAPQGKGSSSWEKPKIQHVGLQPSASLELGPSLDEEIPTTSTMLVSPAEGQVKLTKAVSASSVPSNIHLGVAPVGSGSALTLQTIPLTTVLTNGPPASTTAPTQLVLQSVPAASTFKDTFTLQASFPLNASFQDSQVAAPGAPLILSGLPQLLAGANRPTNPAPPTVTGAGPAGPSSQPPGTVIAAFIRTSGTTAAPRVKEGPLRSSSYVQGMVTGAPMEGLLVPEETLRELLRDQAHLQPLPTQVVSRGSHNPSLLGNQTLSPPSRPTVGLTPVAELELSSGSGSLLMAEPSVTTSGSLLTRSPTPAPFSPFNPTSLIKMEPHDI
# Procedure, shortened: as §1
# [15] = molecular target: T9, ELK4 (Homo sapiens, UniProt P28324-2 1-405); settings: protein: recombinant; tags: N-terminal GST; dsDNA, one strand shown
# T9 sequence: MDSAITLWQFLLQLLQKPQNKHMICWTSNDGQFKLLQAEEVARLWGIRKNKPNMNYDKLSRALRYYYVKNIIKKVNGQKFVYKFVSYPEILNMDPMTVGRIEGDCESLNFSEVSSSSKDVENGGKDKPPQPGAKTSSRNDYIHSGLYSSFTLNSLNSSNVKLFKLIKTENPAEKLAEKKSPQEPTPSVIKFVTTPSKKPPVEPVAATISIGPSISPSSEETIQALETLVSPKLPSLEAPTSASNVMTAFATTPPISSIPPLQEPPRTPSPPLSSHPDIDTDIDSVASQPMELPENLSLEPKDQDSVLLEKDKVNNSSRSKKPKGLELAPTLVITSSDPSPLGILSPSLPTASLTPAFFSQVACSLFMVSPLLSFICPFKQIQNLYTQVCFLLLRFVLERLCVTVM
# Procedure, shortened: as §1
# [16] = molecular target: T10, ETV2 (Homo sapiens, UniProt O00321 1-342); settings: protein: recombinant; tags: N-terminal GST; dsDNA, one strand shown
# T10 sequence: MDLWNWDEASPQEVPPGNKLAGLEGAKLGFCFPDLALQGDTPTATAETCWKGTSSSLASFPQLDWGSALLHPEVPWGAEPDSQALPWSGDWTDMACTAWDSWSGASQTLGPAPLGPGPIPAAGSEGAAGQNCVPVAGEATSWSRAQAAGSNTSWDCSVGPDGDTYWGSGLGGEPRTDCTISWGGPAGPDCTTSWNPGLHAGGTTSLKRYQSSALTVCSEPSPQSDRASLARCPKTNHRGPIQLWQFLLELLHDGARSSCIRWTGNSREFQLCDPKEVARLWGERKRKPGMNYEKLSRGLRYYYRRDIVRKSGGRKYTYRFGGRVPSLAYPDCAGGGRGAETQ
# Procedure, shortened: as §1
# [17] = molecular target: T11, ELF3 (Homo sapiens, UniProt P78545 1-371); settings: protein: recombinant; tags: N-terminal GST; dsDNA, one strand shown
# T11 sequence: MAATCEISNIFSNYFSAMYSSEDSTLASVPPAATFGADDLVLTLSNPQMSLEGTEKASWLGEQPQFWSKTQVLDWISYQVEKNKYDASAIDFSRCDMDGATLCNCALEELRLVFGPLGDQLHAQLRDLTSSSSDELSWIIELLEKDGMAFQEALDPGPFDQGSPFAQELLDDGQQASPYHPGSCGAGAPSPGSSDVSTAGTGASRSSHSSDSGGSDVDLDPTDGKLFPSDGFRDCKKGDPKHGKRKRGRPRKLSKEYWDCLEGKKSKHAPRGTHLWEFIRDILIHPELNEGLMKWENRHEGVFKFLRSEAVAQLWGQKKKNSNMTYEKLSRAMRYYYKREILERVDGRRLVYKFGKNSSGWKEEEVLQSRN
# Procedure, shortened: as §1
# [18] = molecular target: CRX (Homo sapiens, UniProt O43186 1-299); settings: protein: recombinant; tags: N-terminal GST; dsDNA, one strand shown
# Sequence of CRX (O43186 whole entry): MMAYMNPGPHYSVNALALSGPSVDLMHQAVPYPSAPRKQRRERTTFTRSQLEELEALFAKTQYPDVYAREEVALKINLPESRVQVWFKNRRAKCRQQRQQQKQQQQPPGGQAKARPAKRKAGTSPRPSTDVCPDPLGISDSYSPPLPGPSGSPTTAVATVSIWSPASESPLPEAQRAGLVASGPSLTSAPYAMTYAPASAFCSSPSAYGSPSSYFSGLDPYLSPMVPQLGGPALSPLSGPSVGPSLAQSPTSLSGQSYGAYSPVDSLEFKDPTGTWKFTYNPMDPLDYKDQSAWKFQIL
# Procedure, shortened: as §1
# [19] = molecular target: ETV1 (Homo sapiens, UniProt P50549 1-477); settings: protein: recombinant; tags: N-terminal GST; dsDNA, one strand shown
# Sequence of ETV1 (P50549 whole entry): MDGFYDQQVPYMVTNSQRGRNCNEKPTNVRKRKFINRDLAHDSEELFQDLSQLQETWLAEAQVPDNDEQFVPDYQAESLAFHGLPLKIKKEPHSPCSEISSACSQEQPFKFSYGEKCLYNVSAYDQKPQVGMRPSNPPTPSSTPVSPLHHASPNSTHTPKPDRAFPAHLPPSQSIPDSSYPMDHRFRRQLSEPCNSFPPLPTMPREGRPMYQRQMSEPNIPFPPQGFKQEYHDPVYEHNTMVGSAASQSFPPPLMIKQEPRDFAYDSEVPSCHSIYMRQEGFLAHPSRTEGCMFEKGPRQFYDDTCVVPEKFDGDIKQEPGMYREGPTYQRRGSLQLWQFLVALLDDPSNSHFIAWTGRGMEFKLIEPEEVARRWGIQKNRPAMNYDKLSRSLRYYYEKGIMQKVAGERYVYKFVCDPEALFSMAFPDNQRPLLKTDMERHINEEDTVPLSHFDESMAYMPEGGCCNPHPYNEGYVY
# Procedure, shortened: as §1
sequence,measurement,setting,value
CTGATT,binding signal,[1],"1.18 fold enrichment (6-mer frequency, TF over GST control)"
same,binding signal,[2],"1.21 fold enrichment (6-mer frequency, TF over GST control)"
same,binding signal,[3],"1.14 fold enrichment (6-mer frequency, TF over GST control)"
same,binding signal,[4],"1.2 fold enrichment (6-mer frequency, TF over GST control)"
same,binding signal,[5],"1.22 fold enrichment (6-mer frequency, TF over GST control)"
same,binding signal,[6],"1.22 fold enrichment (6-mer frequency, TF over GST control)"
same,binding signal,[7],"1.09 fold enrichment (6-mer frequency, TF over GST control)"
same,binding signal,[8],"1.21 fold enrichment (6-mer frequency, TF over GST control)"
same,binding signal,[9],"1.21 fold enrichment (6-mer frequency, TF over GST control)"
same,binding signal,[10],"1.05 fold enrichment (6-mer frequency, TF over GST control)"
same,binding signal,[11],"1.25 fold enrichment (6-mer frequency, TF over GST control)"
same,binding signal,[12],"1.32 fold enrichment (6-mer frequency, TF over GST control)"
same,binding signal,[13],"1.5 fold enrichment (6-mer frequency, TF over GST control)"
same,binding signal,[14],"1.22 fold enrichment (6-mer frequency, TF over GST control)"
same,binding signal,[15],"1.09 fold enrichment (6-mer frequency, TF over GST control)"
same,binding signal,[16],"1.21 fold enrichment (6-mer frequency, TF over GST control)"
same,binding signal,[17],"1.12 fold enrichment (6-mer frequency, TF over GST control)"
same,binding signal,[18],"1.51 fold enrichment (6-mer frequency, TF over GST control)"
same,binding signal,[19],"1.27 fold enrichment (6-mer frequency, TF over GST control)"
